This note sets out measurements from publication PMC11006913.

Common to all, as to test: PBM; 200 nM protein, PBS
What all share (settings): dsDNA, one strand shown

In assay [1] the target is HOXA4 (Homo sapiens, UniProt Q00056 201-287, W262R).
For assay [2], the target named is HOXC9 (Homo sapiens, UniProt P31274 178-260, K195R).
Assay [3] has as its target HOXA4 (Homo sapiens, UniProt Q00056 201-287, R217L).
In assay [4] the target is HOXC9 (Homo sapiens, UniProt P31274 178-260).
The target in assay [5] is HOXD13 (Homo sapiens, UniProt P35453 263-343, T313R).
Assay [6] addresses HOXC9 (Homo sapiens, UniProt P31274 178-260, R193K).
Assay [7] addresses HOXD13 (Homo sapiens, UniProt P35453 263-343).
In assay [8] the target is HOXA4 (Homo sapiens, UniProt Q00056 201-287).
Assay [9] addresses HOXD13 (Homo sapiens, UniProt P35453 263-343, T313A).
For assay [10], the target named is HOXC9 (Homo sapiens, UniProt P31274 178-260, R222W).
Assay [11] deals with HOXA4 (Homo sapiens, UniProt Q00056 201-287, W262F).
The target in assay [12] is HOXA2 (Homo sapiens, UniProt O43364 129-215, R185T).
Assay [13] addresses HOXA2 (Homo sapiens, UniProt O43364 129-215, R185K).
Assay [14] addresses HOXA2 (Homo sapiens, UniProt O43364 129-215, Y150S).
For assay [15], the target named is HOXA2 (Homo sapiens, UniProt O43364 129-215).
The target in assay [16] is VAX1 (Homo sapiens, UniProt Q5SQQ9 86-172).
For assay [17], the target named is VAX1 (Homo sapiens, UniProt Q5SQQ9 86-172, T142I).
The target in assay [18] is VAX1 (Homo sapiens, UniProt Q5SQQ9 86-172, K157R).
For another assay, the target named is T1, NKX2-6 (Homo sapiens, UniProt A6NCS4 118-204, R150C).
T1 sequence: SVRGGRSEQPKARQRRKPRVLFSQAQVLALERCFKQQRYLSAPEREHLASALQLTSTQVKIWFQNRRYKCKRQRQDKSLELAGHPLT

Assay [19] deals with ALX3 (Homo sapiens, UniProt O95076 139-225, N203Q).
In assay [20] the target is ALX3 (Homo sapiens, UniProt O95076 139-225).
Assay [21] addresses ALX3 (Homo sapiens, UniProt O95076 139-225, L168Q).
Assay [22] has as its target ALX3 (Homo sapiens, UniProt O95076 139-225, L168V).
In assay [23] the target is ALX3 (Homo sapiens, UniProt O95076 139-225, N203S).
Assay [24] has as its target MSX2 (Homo sapiens, UniProt P35548 130-214, R199I).
Assay [25] concerns the target MSX2 (Homo sapiens, UniProt P35548 130-214).
The target in assay [26] is MSX2 (Homo sapiens, UniProt P35548 130-214, F161Y).
Sequence of MSX2 (Homo sapiens, UniProt P35548 130-214, F161Y) (P35548 130-214 F161Y): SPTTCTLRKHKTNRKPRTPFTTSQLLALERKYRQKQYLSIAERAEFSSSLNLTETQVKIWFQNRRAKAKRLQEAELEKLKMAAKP

Sequence of HOXA4 (Homo sapiens, UniProt Q00056 201-287, R217L) (Q00056 201-287 R217L): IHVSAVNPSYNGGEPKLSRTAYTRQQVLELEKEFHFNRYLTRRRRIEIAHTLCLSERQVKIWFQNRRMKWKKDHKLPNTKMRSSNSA
Sequence of HOXA4 (Homo sapiens, UniProt Q00056 201-287) (Q00056 201-287): as the sequence (Q00056 201-287 R217L) above, with L17R counted along it
Sequence of HOXA4 (Homo sapiens, UniProt Q00056 201-287, W262F) (Q00056 201-287 W262F): as the sequence (Q00056 201-287 R217L) above, with L17R, W62F counted along it
Sequence of HOXA4 (Homo sapiens, UniProt Q00056 201-287, W262R) (Q00056 201-287 W262R): as the sequence (Q00056 201-287 R217L) above, with L17R, W62R counted along it
Sequence of HOXA2 (Homo sapiens, UniProt O43364 129-215, R185T) (O43364 129-215 R185T): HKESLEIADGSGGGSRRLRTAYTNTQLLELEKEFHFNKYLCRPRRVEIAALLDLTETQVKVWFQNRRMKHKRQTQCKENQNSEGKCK
Sequence of HOXA2 (Homo sapiens, UniProt O43364 129-215, R185K) (O43364 129-215 R185K): as the sequence (O43364 129-215 R185T) above, with T57K counted along it
Sequence of HOXA2 (Homo sapiens, UniProt O43364 129-215) (O43364 129-215): as the sequence (O43364 129-215 R185T) above, with T57R counted along it
Sequence of HOXA2 (Homo sapiens, UniProt O43364 129-215, Y150S) (O43364 129-215 Y150S): as the sequence (O43364 129-215 R185T) above, with Y22S, T57R counted along it
Sequence of MSX2 (Homo sapiens, UniProt P35548 130-214) (P35548 130-214): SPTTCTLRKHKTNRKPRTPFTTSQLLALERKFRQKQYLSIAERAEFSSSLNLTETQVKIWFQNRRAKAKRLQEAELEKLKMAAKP
Sequence of HOXD13 (Homo sapiens, UniProt P35453 263-343, T313R) (P35453 263-343 T313R): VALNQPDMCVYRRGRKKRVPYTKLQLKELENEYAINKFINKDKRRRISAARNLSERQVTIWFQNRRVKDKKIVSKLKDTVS
Sequence of VAX1 (Homo sapiens, UniProt Q5SQQ9 86-172, T142I) (Q5SQQ9 86-172 T142I): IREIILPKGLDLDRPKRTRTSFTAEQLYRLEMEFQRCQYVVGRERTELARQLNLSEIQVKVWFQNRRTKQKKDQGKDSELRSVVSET
Sequence of ALX3 (Homo sapiens, UniProt O95076 139-225, N203Q) (O95076 139-225 N203Q): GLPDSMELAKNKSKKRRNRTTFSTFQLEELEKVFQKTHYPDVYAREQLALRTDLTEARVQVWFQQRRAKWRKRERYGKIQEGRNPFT
Sequence of HOXC9 (Homo sapiens, UniProt P31274 178-260, K195R) (P31274 178-260 K195R): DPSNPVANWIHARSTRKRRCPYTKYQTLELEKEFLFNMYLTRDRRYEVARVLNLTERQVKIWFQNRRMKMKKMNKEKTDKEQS
Sequence of HOXD13 (Homo sapiens, UniProt P35453 263-343, T313A) (P35453 263-343 T313A): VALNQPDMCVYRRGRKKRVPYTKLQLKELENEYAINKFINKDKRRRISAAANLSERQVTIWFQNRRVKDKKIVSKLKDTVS
Sequence of ALX3 (Homo sapiens, UniProt O95076 139-225, L168V) (O95076 139-225 L168V): as the sequence (O95076 139-225 N203Q) above, with L30V, Q65N counted along it
Sequence of HOXC9 (Homo sapiens, UniProt P31274 178-260, R193K) (P31274 178-260 R193K): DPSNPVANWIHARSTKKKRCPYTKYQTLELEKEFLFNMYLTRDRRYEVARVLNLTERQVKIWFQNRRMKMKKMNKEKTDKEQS
Sequence of ALX3 (Homo sapiens, UniProt O95076 139-225, N203S) (O95076 139-225 N203S): as the sequence (O95076 139-225 N203Q) above, with Q65S counted along it
Sequence of ALX3 (Homo sapiens, UniProt O95076 139-225) (O95076 139-225): as the sequence (O95076 139-225 N203Q) above, with Q65N counted along it
Sequence of ALX3 (Homo sapiens, UniProt O95076 139-225, L168Q) (O95076 139-225 L168Q): as the sequence (O95076 139-225 N203Q) above, with L30Q, Q65N counted along it
Sequence of VAX1 (Homo sapiens, UniProt Q5SQQ9 86-172) (Q5SQQ9 86-172): as the sequence (Q5SQQ9 86-172 T142I) above, with I57T counted along it
Sequence of MSX2 (Homo sapiens, UniProt P35548 130-214, R199I) (P35548 130-214 R199I): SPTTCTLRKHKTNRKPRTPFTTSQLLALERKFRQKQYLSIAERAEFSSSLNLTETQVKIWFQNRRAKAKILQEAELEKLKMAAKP
Sequence of HOXC9 (Homo sapiens, UniProt P31274 178-260, R222W) (P31274 178-260 R222W): as the sequence (P31274 178-260 R193K) above, with K16R, R45W counted along it
Sequence of VAX1 (Homo sapiens, UniProt Q5SQQ9 86-172, K157R) (Q5SQQ9 86-172 K157R): as the sequence (Q5SQQ9 86-172 T142I) above, with I57T, K72R counted along it
Sequence of HOXC9 (Homo sapiens, UniProt P31274 178-260) (P31274 178-260): as the sequence (P31274 178-260 R193K) above, with K16R counted along it
Sequence of HOXD13 (Homo sapiens, UniProt P35453 263-343) (P35453 263-343): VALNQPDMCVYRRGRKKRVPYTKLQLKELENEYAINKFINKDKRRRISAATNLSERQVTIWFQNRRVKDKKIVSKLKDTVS

CCCGACGC: the binding signal with HOXA4 [1] is 9.83 upbm affinity estimate (log intensity, higher = more binding, comparable within an allelic series); with HOXC9 [2] it was 9.46 upbm affinity estimate (log intensity, higher = more binding, comparable within an allelic series); in the assay with HOXA4 [3], 9.86 upbm affinity estimate (log intensity, higher = more binding, comparable within an allelic series); in the assay with HOXC9 [4], 9.54 upbm affinity estimate (log intensity, higher = more binding, comparable within an allelic series); with HOXD13 [5] it was 9.45 upbm affinity estimate (log intensity, higher = more binding, comparable within an allelic series); with HOXC9 [6], 9.42 upbm affinity estimate (log intensity, higher = more binding, comparable within an allelic series). The binding signal with HOXD13 [7] is 9.26 upbm affinity estimate (log intensity, higher = more binding, comparable within an allelic series); with HOXA4 [8], 9.73 upbm affinity estimate (log intensity, higher = more binding, comparable within an allelic series); in the assay with HOXD13 [9], 9.49 upbm affinity estimate (log intensity, higher = more binding, comparable within an allelic series); in the assay with HOXC9 [10] it was 9.75 upbm affinity estimate (log intensity, higher = more binding, comparable within an allelic series); in the assay with HOXA4 [11], 9.96 upbm affinity estimate (log intensity, higher = more binding, comparable within an allelic series).

As for GACCCCCC, the binding signal is 9.49 upbm affinity estimate (log intensity, higher = more binding, comparable within an allelic series) in the assay with HOXA4 [1]; 9.56 upbm affinity estimate (log intensity, higher = more binding, comparable within an allelic series) with HOXA4 [3]; 9.7 upbm affinity estimate (log intensity, higher = more binding, comparable within an allelic series) with HOXA4 [8]; 9.59 upbm affinity estimate (log intensity, higher = more binding, comparable within an allelic series) with HOXA4 [11].

Take CACTGGCC: the binding signal with HOXA4 [1] is 9.86 upbm affinity estimate (log intensity, higher = more binding, comparable within an allelic series); with HOXA2 [12], 7.06 upbm affinity estimate (log intensity, higher = more binding, comparable within an allelic series); in the assay with HOXA4 [3] it was 9.9 upbm affinity estimate (log intensity, higher = more binding, comparable within an allelic series); with HOXA2 [13], 10.5 upbm affinity estimate (log intensity, higher = more binding, comparable within an allelic series); in the assay with HOXA4 [8], 9.86 upbm affinity estimate (log intensity, higher = more binding, comparable within an allelic series); in the assay with HOXA2 [14], 10.5 upbm affinity estimate (log intensity, higher = more binding, comparable within an allelic series). The binding signal with HOXA4 [11] was 9.96 upbm affinity estimate (log intensity, higher = more binding, comparable within an allelic series); with HOXA2 [15], 7.16 upbm affinity estimate (log intensity, higher = more binding, comparable within an allelic series).

For the sequence TAATGAGA, the binding signal in the assay with HOXA4 [1] was 10.5 upbm affinity estimate (log intensity, higher = more binding, comparable within an allelic series); in the assay with HOXA2 [12], 12.9 upbm affinity estimate (log intensity, higher = more binding, comparable within an allelic series); with HOXA4 [3], 11.8 upbm affinity estimate (log intensity, higher = more binding, comparable within an allelic series); with HOXA2 [13], 13.3 upbm affinity estimate (log intensity, higher = more binding, comparable within an allelic series); with HOXA4 [8] it was 13.6 upbm affinity estimate (log intensity, higher = more binding, comparable within an allelic series); with VAX1 [16] it was 13.2 upbm affinity estimate (log intensity, higher = more binding, comparable within an allelic series). The binding signal in the assay with VAX1 [17] is 12.7 upbm affinity estimate (log intensity, higher = more binding, comparable within an allelic series); in the assay with HOXA2 [14], 10.8 upbm affinity estimate (log intensity, higher = more binding, comparable within an allelic series); with HOXA4 [11], 11.5 upbm affinity estimate (log intensity, higher = more binding, comparable within an allelic series); in the assay with HOXA2 [15] it was 12.5 upbm affinity estimate (log intensity, higher = more binding, comparable within an allelic series); with VAX1 [18] it was 12.8 upbm affinity estimate (log intensity, higher = more binding, comparable within an allelic series).

Turning to AGGGACGG, the binding signal is 9.81 upbm affinity estimate (log intensity, higher = more binding, comparable within an allelic series) in the assay with HOXA4 [1]; 9.83 upbm affinity estimate (log intensity, higher = more binding, comparable within an allelic series) in the assay with HOXA4 [3]; 9.6 upbm affinity estimate (log intensity, higher = more binding, comparable within an allelic series) with NKX2-6; 9.78 upbm affinity estimate (log intensity, higher = more binding, comparable within an allelic series) in the assay with HOXA4 [8]; 9.93 upbm affinity estimate (log intensity, higher = more binding, comparable within an allelic series) with HOXA4 [11].

In the case of CCCCCCGA, the binding signal in the assay with HOXA4 [1] is 9.72 upbm affinity estimate (log intensity, higher = more binding, comparable within an allelic series); with HOXA4 [3] it was 9.69 upbm affinity estimate (log intensity, higher = more binding, comparable within an allelic series); in the assay with ALX3 [19], 7.7 upbm affinity estimate (log intensity, higher = more binding, comparable within an allelic series); with HOXA4 [8], 9.77 upbm affinity estimate (log intensity, higher = more binding, comparable within an allelic series); in the assay with ALX3 [20] it was 7.94 upbm affinity estimate (log intensity, higher = more binding, comparable within an allelic series); with ALX3 [21] it was 7.67 upbm affinity estimate (log intensity, higher = more binding, comparable within an allelic series). Further, the binding signal with ALX3 [22] was 7.65 upbm affinity estimate (log intensity, higher = more binding, comparable within an allelic series); with HOXA4 [11], 9.57 upbm affinity estimate (log intensity, higher = more binding, comparable within an allelic series); in the assay with ALX3 [23], 7.71 upbm affinity estimate (log intensity, higher = more binding, comparable within an allelic series).

Turning to GCTGCTCC, the binding signal with HOXA4 [1] is 9.76 upbm affinity estimate (log intensity, higher = more binding, comparable within an allelic series); in the assay with HOXA4 [3], 9.74 upbm affinity estimate (log intensity, higher = more binding, comparable within an allelic series); in the assay with MSX2 [24], 9.39 upbm affinity estimate (log intensity, higher = more binding, comparable within an allelic series); with HOXA4 [8], 9.73 upbm affinity estimate (log intensity, higher = more binding, comparable within an allelic series); with MSX2 [25], 9.4 upbm affinity estimate (log intensity, higher = more binding, comparable within an allelic series); with MSX2 [26], 9.41 upbm affinity estimate (log intensity, higher = more binding, comparable within an allelic series). Also, in the assay with HOXA4 [11], the binding signal was 9.78 upbm affinity estimate (log intensity, higher = more binding, comparable within an allelic series).
